Test results reported in PubChem BioAssay (NCATS).
Records with an inconclusive call do not appear. Calls of active or inactive are those of the source. Calls follow the shape of the dose curve; as a rule, active = well fitted cell-killing curve with a large enough effect; inconclusive = small, poorly fitted or top-dose-only effect; inactive = flat fitted curve, though single readings scatter.

Experiments:
[1] = Cell Viability - LYMP2-025 (AID 976); settings: LYMP2-025 lymphoblastoid cell viability; series mostly up to 92.2 µM
Procedure, shortened: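 Acute cytotoxicity is scored as a concentration-dependent fall in intracellular ATP, measured by luciferase luminescence, in human lymphoblastoid LYMP2-025 cells exposed to compound for 24 hours at 37 C. AC50 values come from standard Hill fits.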

[2] = Cell Viability - LYMP2-002 (AID 977); settings: LYMP2-002 lymphoblastoid cell viability, qHTS; series mostly up to 92.2 µM;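 also: compound exposure lasted 24 h at 37 °C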
Procedure, shortened: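 Human lymphoblastoid cells, 2500/well, complete medium; 5 h 37 C settle; compound 24 h 37 C; CellTiter-Glo, 30 min RT; luminescence. Decrease in ATP = cytotoxicity; AC50 via Hill equation.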

[3] = Cell Viability - LYMP2-006 (AID 978); settings: LYMP2-006 lymphoblastoid cell viability, qHTS; series mostly up to 92.2 µM; also: nearly all actives have a fitted effect of over 60% in size
Procedure, shortened: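 Cells are seeded at 2500 per well and rested 5 hr at 37 C. Compounds are added across a concentration series for 24 hr at 37 C, after which ATP is quantified by luciferase luminescence.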

[4] = Cell Viability - LYMP2-007 (AID 979); settings: LYMP2-007 lymphoblastoid cell viability; series mostly up to 92.2 µM;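 also: cells exposed to compound for 24 h before reading; nearly all actives have a fitted effect of over 60% in size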
Procedure, shortened: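 Cells are seeded at 2500 per well and rested 5 hr. Compounds are then added over a concentration series for 24 hr at 37 C. CellTiter-Glo is added for 30 min at room temperature before luminescence reading.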

[5] = Cell Viability - LYMP2-008 (AID 980); settings: LYMP2-008 lymphoblastoid cell viability, qHTS; series mostly up to 92.2 µM; also: nearly all actives have a fitted effect of over 60% in size
Procedure, shortened: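 Cells seeded at 2500/well and rested 5 hr at 37 C; compounds added over a concentration range and incubated 24 hr at 37 C; CellTiter-Glo added, 30 min at room temperature; luminescence read and AC50 fitted with Hill model.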

[6] = Cell Viability - LYMP2-010 (AID 981); settings: LYMP2-010 lymphoblastoid cell viability, qHTS; series mostly up to 92.2 µM; also: nearly all actives have a fitted effect of over 55% in size
Procedure, shortened: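 Steps: seed 2500 LYMP2-010 cells per well; incubate 5 hr at 37 C; add compound; incubate 24 hr at 37 C; add CellTiter-Glo, wait 30 min at room temperature; read luminescence. Concentration-response fitted to Hill equation for AC50.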

[7] = Cell Viability - LYMP2-012 (AID 982); settings: LYMP2-012 lymphoblastoid cell viability qHTS; series mostly up to 92.2 µM;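 also: cellular ATP by luciferase luminescence where a drop means cytotoxicity; cells exposed to compound for one day before reading; nearly all actives have a fitted effect of over 55% in size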
[8] = Cell Viability - LYMP2-014 (AID 983); settings: LYMP2-014 lymphoblastoid cells, viability qHTS; series mostly up to 92.2 µM; also: nearly all actives have a fitted effect of over 50% in size
Procedure, shortened: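 Cells are plated at 2500/well and left 5 hr at 37 C. Compounds are added across a concentration range and incubated 24 hr at 37 C in complete medium. CellTiter-Glo is added, and luminescence is read after 30 min at room temperature.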

[9] = Cell Viability - LYMP2-016 (AID 984); settings: LYMP2-016 lymphoblastoid cell viability, qHTS; series mostly up to 92.2 µM; also: nearly all actives have a fitted effect of over 55% in size
Procedure, shortened: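 Cells were seeded at 2500 per well and rested 5 hr before a 24 hr compound exposure at 37 C. Viability was then gauged as cellular ATP by luciferase luminescence, with AC50 values fitted to the Hill equation.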

[10] = Cell Viability - LYMP2-018 (AID 985); settings: LYMP2-018 lymphoblastoid cells, viability (qHTS); series mostly up to 92.2 µM; also: nearly all actives have a fitted effect of over 50% in size
Procedure, shortened: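 Seed 2500 lymphoblastoid cells per well, incubate 5 hr at 37 C, add compound and incubate 24 hr at 37 C, add CellTiter-Glo, wait 30 min at room temperature, then read luminescence.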

Measured: Potency

Nc1cc(Cl)c([N+](=O)[O-])cc1O
inactive: all assays above

CC(C)N(C)C
inactive: all assays above

O=C1CCC(=O)O1
inactive: all assays above

COC(=O)c1ccccc1
inactive: all assays above

Cc1ccc(Cl)cc1N
inactive: all assays above

CCCCCCCCC/C=C/CC1CC(=O)OC1=O (stereo not given)
inactive: all assays above

C=Cc1ccccc1C=C
inactive: all assays above

CC(=O)C1(C)CC2=C(CCCC2(C)C)CC1C (stereo not given)
inactive: all assays above

O=Cc1ccc(CO)o1
inactive: all assays above

O=C(O)CCSSCCC(=O)O
inactive: all assays above

CCCCCCCCC
inactive: all assays above

BrC(Br)C(Br)Br
inactive: all assays above

CC(CCl)OC(C)CCl (stereo not given)
inactive: all assays above

CCCCCCC=O
inactive: all assays above

O=[N+]([O-])c1cccc(Cl)c1
inactive: all assays above

CC(C)c1ccccc1
inactive: all assays above

O=Cc1ccccc1Cl
inactive: all assays above

CC(=C/C=C/C(C)=C/C=C/C=C(C)/C=C/C=C(C)/C=C/C(=O)O)/C=C/C(=O)O
inactive: all assays above

CC(=O)c1nccs1
inactive: all assays above

C=C(C)C(=O)OC
inactive: all assays above

O=C(O)c1ccc(Cl)c(Cl)c1
inactive: all assays above

CC(C)(O)C(=O)O
inactive: all assays above

N#CC1(O)CCCCC1
inactive: all assays above

O=C(O)CNC(=O)c1ccc([N+](=O)[O-])cc1
inactive: all assays above

c1ccc2c(c1)ccc1ncccc12
inactive: all assays above

Cc1cccc(C)c1
inactive: all assays above

NC(=O)CCCCC(N)=O
inactive: all assays above

CCC1CO1 (stereo not given)
inactive: all assays above

CC(C)(C)c1ccc(OCC2CO2)cc1 (stereo not given)
inactive: all assays above

CC(=O)c1cccc([N+](=O)[O-])c1
inactive: all assays above

C=CC(=O)NC(C)C
inactive: all assays above

ON=C1CCCCC1
inactive: all assays above

O=[N+]([O-])c1ccc(Cl)cc1Cl
inactive: all assays above

CCCCC=O
inactive: all assays above

FC(F)(F)c1cccc(Cl)c1
inactive: all assays above

Nc1cc([N+](=O)[O-])ccc1C(=O)O
inactive: all assays above

CCCOCC(C)OCC(C)O (stereo not given)
inactive: all assays above

Cc1ccc(C)o1
inactive: all assays above

Cc1ccc(C)c(O)c1
inactive: all assays above

Nc1cccc2c(=O)[nH][nH]c(=O)c12
inactive: all assays above

Cc1ccco1
inactive: all assays above

CCCCCCCN
inactive: all assays above

CC(=O)c1ccc([N+](=O)[O-])cc1
inactive: all assays above

Clc1ccc(Cl)c(Cl)c1Cl
inactive: all assays above

c1ccc2[nH]cnc2c1
inactive: all assays above

Cc1ccc(C)c([N+](=O)[O-])c1
inactive: all assays above

COc1cccc(N)c1
inactive: all assays above

O=C1OC(=O)c2c(Cl)c(Cl)c(Cl)c(Cl)c21
inactive: all assays above

CN(C)c1cccc(O)c1
inactive: all assays above

COC(=O)CCCC(=O)OC
inactive: all assays above

CCOCCO
inactive: all assays above

CC(C)Nc1ccccc1
inactive: all assays above

O=C1NC(=O)c2cc([N+](=O)[O-])ccc21
inactive: all assays above

Cc1nc2ccc(Cl)cc2[nH]1
inactive: all assays above

CCc1ccccc1O
inactive: all assays above

CSc1ccc(C=O)cc1
inactive: all assays above

S=C([S-])NCCNC(=S)[S-].[Zn+2]
inactive: all assays above

Cc1cccc(C)c1[N+](=O)[O-]
inactive: all assays above

Nc1cccc(O)c1
inactive: all assays above

O=[N+]([O-])c1cccc(C(F)(F)F)c1
inactive: all assays above

O=Cc1cccc(Br)c1
inactive: all assays above

CCCCC(C=O)CC (stereo not given)
inactive: all assays above

CC(C)N=C=NC(C)C
inactive: all assays above

CCCCCCCCCCCCOCC1CO1 (stereo not given)
inactive: all assays above

Nc1nc2ccccc2[nH]1
inactive: all assays above

CC(C=O)Cc1ccc(C(C)(C)C)cc1 (stereo not given)
inactive: all assays above

CNC(=O)c1ccccc1
inactive: all assays above

C1COC1
inactive: all assays above
